Laboratory results from the supplement of paper PMC7366291.
Counter-ions that a name gives are not always drawn. ± gives the standard deviation or the standard deviation of the averaged measurements.

How the values were obtained:
Settings in all cases: 25 µM; exposure: 24-48 hpf
[1] = system: Danio rerio Tg(wt1b:EGFP) embryo, pronephros; assay: glomerular separation, fold change vs DMSO control; higher = glomeruli further apart (abnormal)
How it was run: (§1)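 In HEPES-buffered E3 with 0.003% PTU and 0.5% DMSO, dechorionated Tg(wt1b:EGFP) zebrafish embryos were exposed to 25 μM compound from 24 to 48 hpf at 28.5°C. Pronephroi were then imaged dorsally at 470 nm in 10 z-slices, in 96-well plates filled with agarose. On maximum projections, a Fiji macro turned 16 manually placed reference points into distances and angles, and values more than 2 SD from the feature mean were excluded. Features are fold changes relative to the mean of DMSO-treated embryos from the same day.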

[2] = system: Danio rerio Tg(wt1b:EGFP) embryo, pronephros; assay: glomerular width (mean of left and right), fold change vs DMSO control; higher = wider glomerulus
How it was run: as §1

[3] = system: Danio rerio Tg(wt1b:EGFP) embryo, pronephros; assay: fraction of imaged embryos annotated as normal kidney; higher = less nephrotoxic; extreme values may be limits of the assay
How it was run: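 The value given is the share of embryos in each treatment scored as having a normal kidney. To obtain it, dechorionated Tg(wt1b:EGFP) zebrafish embryos were treated from 24 to 48 hpf at 28.5°C with 25 μM compound in 0.5% DMSO, in 5 mM HEPES-buffered E3 with 0.003% PTU. Pronephroi were imaged by widefield fluorescence (470 nm, 10 z-slices), and every embryo was annotated by hand from maximum projections.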

[4] = system: Danio rerio Tg(wt1b:EGFP) embryo, pronephros; assay: pronephric angle neck segment to proximal convoluted tubule (mean of left and right), fold change vs DMSO control; higher = larger pronephric angle
How it was run: as §1

Compound	glomerular separation [1]	glomerular width [2]	fraction of imaged embryos annotated as normal kidney [3]	pronephric angle neck segment [4]
Nc1c(Br)cc(Br)cc1CN[C@H]1CC[C@H](O)CC1 [Ambroxol hydrochloride]	1.05 ± 0.28	0.969 ± 0.036	1	1.003 ± 0.0037
N/C(=N\C(=O)c1nc(Cl)c(N)nc1N)NCc1ccccc1 [Benzamil hydrochloride]	0.935 ± 0.43	1.05 ± 0.019	0.917	0.98 ± 0.018
COc1c2occc2c(OC)c2c(=O)cc(C)oc12 [Khellin]	0.835 ± 0.39	1 ± 0.033	1	1.03 ± 0.0013
COC(=O)C1=C(C)NC(C)=C(C(=O)OC)C1c1ccccc1[N+](=O)[O-] [Nifedipine]	1.1 ± 0.54	1.05 ± 0.077	0	1.33 ± 0.09
CC(=O)Nc1nnc(S(N)(=O)=O)s1 [Acetazolamide]	0.751 ± 0.2	0.973 ± 0.029	0.917	0.9766 ± 0.0062
c1ccc(CC2=NCCN2)cc1 [Tolazoline hydrochloride]	0.955 ± 0.4	1.03 ± 0.053	0.667	0.949 ± 0.013
CN(C)CCC=C1c2ccccc2CCc2ccccc21 [Amitryptiline hydrochloride]	1.3 ± 0.62	0.973 ± 0.14	0.917	1.02 ± 0.072
CC(C)NCC(O)c1cc(O)cc(O)c1 (configuration not stated) [Metaproterenol sulfate, orciprenaline sulfate]	1.08 ± 0.74	1.02 ± 0.014	0.909	1.08 ± 0.07
NC(=O)OCC(COC(N)=O)c1ccccc1 [Felbamate]	0.918 ± 0.32	1.05 ± 0.031	0.833	1.01 ± 0.013
CC(=O)O[C@H]1C[C@@H]2CC[C@@H]3[C@H](CC[C@@]4(C)[C@H]3C[C@H]([N+]3(C)CCCCC3)[C@@H]4OC(C)=O)[C@@]2(C)C[C@@H]1N1CCCCC1 [Vecuronium bromide]	1.01 ± 0.35	0.967 ± 0.024	1	1.03 ± 0.028
C[C@]12C=CC(=O)C=C1CC[C@@H]1[C@@H]2[C@@H](O)C[C@@]2(C)[C@H]1CC[C@]2(O)C(=O)CO [Prednisolone]	1.36 ± 0.94	1.22 ± 0.043	0.75	1.04 ± 0.02
C#C[C@]1(O)CC[C@H]2[C@@H]3CCC4=CCCC[C@@H]4[C@H]3CC[C@@]21C [Lynestrenol]	0.801 ± 0.38	0.994 ± 0.054	0.917	1.02 ± 0.051
CN[C@H]1CC[C@@H](c2ccc(Cl)c(Cl)c2)c2ccccc21 [Sertraline]	0.914 ± 0.35	0.973 ± 0.035	0.917	0.969 ± 0.045
